Measured values taken from PubChem BioAssay (Tox21).
Inconclusive results are not listed. Where a call stands in place of a potency, no number is given. The source made the active and inactive calls. Calls follow the shape of the dose curve; as a rule, active = well fitted inhibition curve with a large enough effect in the signal ratio in the repeat runs (not every such curve was filed as active); inconclusive = weak or mixed curves, or effect the other way; inactive = no such curve, though single readings can be large or run the other way; the % refers to the signal ratio.

Biological target: Vitamin D3 receptor (Homo sapiens) (UniProt P11473)
Sequence (P11473 whole entry, looked up): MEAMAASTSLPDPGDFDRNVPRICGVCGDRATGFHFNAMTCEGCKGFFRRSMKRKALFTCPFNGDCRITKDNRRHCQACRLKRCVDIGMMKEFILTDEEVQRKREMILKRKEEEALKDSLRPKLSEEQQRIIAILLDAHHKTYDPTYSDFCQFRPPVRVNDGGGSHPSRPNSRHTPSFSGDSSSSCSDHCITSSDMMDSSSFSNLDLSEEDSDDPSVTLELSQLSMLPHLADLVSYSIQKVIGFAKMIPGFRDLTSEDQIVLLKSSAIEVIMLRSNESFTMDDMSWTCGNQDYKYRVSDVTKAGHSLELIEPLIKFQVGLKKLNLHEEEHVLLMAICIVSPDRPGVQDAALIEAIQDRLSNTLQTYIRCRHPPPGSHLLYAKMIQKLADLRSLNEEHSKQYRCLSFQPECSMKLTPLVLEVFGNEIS
Assay: qHTS assay to identify small molecule antagonists of the vitamin D receptor (VDR) signaling pathway (AID 743223)
Conditions: VDR-UAS-bla HEK293T, beta-lactamase FRET ratio, 16 h; series mostly up to 61 µM
Summary of the method: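 Fluorescence from LiveBLAzer B/G FRET substrate, read after 2 h at room temperature, reflects beta-lactamase reporter activity in VDR-bla cells treated 16 h at 37C with compounds and agonist 1alpha,25-dihydroxyvitamin D3 (3 nM final).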
Potency is read from the fitted curve at half-maximal effect.

SMILES | Potency
CC1(CN2CCC(n3c(=O)[nH]c4ccccc43)CC2)OCc2ccccc2-n2cccc21 (stereo not drawn) | inactive
C1C[C@@H]2[C@H]3CC[C@H](C3)[C@@H]2C1 | inactive
O=C1NCCN1CCO | inactive
C=Cc1ccc(S(=O)(=O)O)cc1 | inactive
Clc1ccc(Nc2nnc(Cc3ccncc3)c3ccccc23)cc1 | inactive
Oc1cccc(O)c1O | inactive
O=C1c2ccccc2C(=O)C1(O)O | inactive
O=C(O)CCC(=O)C(=O)O | inactive
CC(C)C=O | inactive
N#[N+]c1ccc2c(S(=O)(=O)[O-])cccc2c1O | inactive
Cc1[nH]cnc1CN1CCc2c(c3ccccc3n2C)C1=O | inactive
CC1(C)S[C@@H]2[C@H](NC(=O)C(c3ccccc3)S(=O)(=O)O)C(=O)N2[C@H]1C(=O)O (stereo partly drawn) | inactive
O=C1c2ccccc2C(=O)C1c1ccc(Br)cc1 | inactive
CCCCN1CCCC1C(=O)Nc1c(C)cc(C)cc1C (stereo not drawn) | inactive
CC(C)Nc1cccnc1N1CCN(C(=O)c2cc3cc(NS(C)(=O)=O)ccc3[nH]2)CC1 | inactive
CN1C(=O)N(c2ccccc2Br)Cc2cnc(Nc3ccc4c(c3)OCC(CO)O4)nc21 (stereo not drawn) | 13.8 µM (active)
CC(C)(c1ccccc1)c1ccccc1 | inactive
Cc1ccco1 | inactive
